Source: PubChem BioAssay AID525 (The Scripps Research Institute Molecular Screening Center, 2006)
The whole screen tested about 65,000 compounds, of which about 360 (0.55%) were called active. The full list was thinned out, with actives kept by preference. A number with no mark means an inactive call.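 The calls were made as follows: active = inhibition above the mean inhibition of all tested compounds plus 3 SD (cut at about 48% in these data); inactive = the rest.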

What follows are compounds tested against Steroidogenic factor 1 (Homo sapiens) (UniProt Q13285) (assay: suppressors of SF-1 driven luciferase transcription – cell-based, CHO-K1, Gal4-SF-1 LBD, luciferase luminescence, primary screen (AID 525;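 also: 0% = SF-1 transfected cells with DMSO and 100% = mock-transfected cells lacking SF-1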)). Conditions: CHO-K1 Gal4-SF-1 LBD luciferase reporter; at 10 µM; stronger effect = higher value.
Chain of Steroidogenic factor 1 (Homo sapiens) (Q13285 whole entry, looked up, the tested form may be a part): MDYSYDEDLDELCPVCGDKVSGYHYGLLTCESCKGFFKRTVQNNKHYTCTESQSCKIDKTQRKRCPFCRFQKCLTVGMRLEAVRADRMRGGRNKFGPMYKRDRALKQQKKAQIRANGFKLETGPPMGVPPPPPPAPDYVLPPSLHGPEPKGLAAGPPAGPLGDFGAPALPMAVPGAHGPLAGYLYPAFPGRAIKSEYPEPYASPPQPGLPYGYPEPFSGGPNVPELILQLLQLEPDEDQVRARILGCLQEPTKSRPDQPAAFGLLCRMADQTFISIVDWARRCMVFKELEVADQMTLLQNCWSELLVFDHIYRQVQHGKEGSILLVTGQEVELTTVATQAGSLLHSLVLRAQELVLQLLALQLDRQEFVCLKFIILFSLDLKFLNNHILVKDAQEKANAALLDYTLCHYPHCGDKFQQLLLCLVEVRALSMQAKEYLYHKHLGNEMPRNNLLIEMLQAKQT
Work on `C[N+]1(CCNC(=O)/C=N/O)CCCCC1` yielded an inhibition of 3.2%. `COc1cc(Cl)c(C)cc1NC(=O)CSc1nnc(-c2cccnc2)n1Cc1ccco1` gave an inhibition of -10.6%. `CC[C@H]1CN2CCc3cc(OC)c(OC)cc3[C@@H]2C[C@@H]1C[C@H]1NCCc2cc(OC)c(OC)cc21` was tested, and the inhibition was 96% (active). Work on `Cc1cnc(NC(=O)CSc2nnc(-c3ccccc3)n2Cc2ccccc2)s1` yielded an inhibition of 13.7%. For `C/C(=C\c1ccco1)C1Nc2cccc3cccc(c23)N1`, the inhibition was 1.5%. In the case of `Cc1cc(/C=N/n2cnnc2)c(C)n1-c1ccc2ncccc2c1`, the inhibition was 2.6%. With `CC(Oc1ccc(Cl)cc1)C(=O)Nc1ncccn1` (stereo not given) the inhibition was 16%. Work on `O=S(=O)(c1cccs1)N1CCc2ccccc2C1` yielded an inhibition of 12.2%. `COc1ccc(OCCCC(=O)Nc2nnc(C3CCCO3)s2)cc1` (stereo not given) was tested, and the inhibition was -1.2%. `Cc1cccc(CC(=O)Nc2c3c(nn2-c2cccc(Cl)c2)CS(=O)C3)c1` (stereo not given) was tested, and the inhibition was 13.6%. With `COc1ccc(CCN2CNc3c(c(=O)n(C)c(=O)n3C)C2)cc1OC` the inhibition was -1.5%. Compound `O=C(COc1ccc(Cl)cc1)Nc1ccccc1CO` has an inhibition of -29%. In the case of `Cc1cccc(-c2noc(-c3ccc(F)cc3)n2)c1`, the inhibition was -77.6%. For `CCC(=O)N1CCN=C1SCc1ccc(F)cc1`, the inhibition was -14.3%. Compound `O=C(Nc1ccc(Cl)cn1)c1cnn2cccnc12` has an inhibition of -63.8%. `O=C(NCCCN1CCN(C2CCCCC2)CC1)Nc1ccccc1C(F)(F)F` gave an inhibition of -13.5%. With `COC(=O)c1ccccc1NC(=O)C1CCN(S(=O)(=O)c2cc(OC)ccc2OC)CC1` the inhibition was 4.4%. With `COc1ccccc1NC(=O)CSc1nnc(Cc2cccn2C)n1-c1ccc(F)cc1` the inhibition was 16.2%. In the case of `Cc1nnc(SCC(=O)NCc2cccs2)[nH]c1=O`, the inhibition was 13.6%. Work on `CCOC(=O)CCC(=O)OCC(=O)NC(C)C1CC2CCC1C2` (stereo not given) yielded an inhibition of 0.5%. `CC(C)(C)NC(=O)C(c1ccco1)N(Cc1ccc2c(c1)OCO2)C(=O)Cn1nnc2ccccc21` (stereo not given) was tested, and the inhibition was -8.6%. `COc1cccc(N(CC(=O)NC2CCCC2)C(=O)Cn2nnc(-c3ccc(C)cc3)n2)c1` was tested, and the inhibition was -13.3%. `CCC(C(=O)NC1CCCC1)N(C(=O)c1snc(C(N)=O)c1N)c1ccc2c(c1)OCCO2` (stereo not given) showed an inhibition of -2.2%. For `CC(C)OCCCNc1ncnc2c1[nH]c1ccc(F)cc12`, the inhibition was 84.1% (active). With `CCOc1cc(C(=S)N2CCOCC2)ccc1O` the inhibition was 3.9%. With `Cc1cccc(NC(=O)c2ccc3ccccc3n2)n1` the inhibition was -98.6%. In the case of `C=C(C)CSc1nc(N)c2c3c(sc2n1)CCC3`, the inhibition was -51.4%. Work on `Cc1cc2nc(-c3ccc(NC(=O)c4cccnc4)cc3)oc2cc1C` yielded an inhibition of -54.8%. `CC1CN(C2CCCCC2)c2nc3c(c(=O)n(C)c(=O)n3C)n2C1` (stereo not given) gave an inhibition of -1.7%. `O=C(C1CCN(S(=O)(=O)c2cnc[nH]2)CC1)N1CCN(Cc2ccc3c(c2)OCO3)CC1` showed an inhibition of 6.1%. With `Cc1noc(COc2ccccc2OCC(O)CNC(C)(C)C)n1` (stereo not given) the inhibition was 0.5%. `CC(=O)c1c(N2CCOCC2)nc(=S)n(-c2cc(C)ccc2C)c1C` was tested, and the inhibition was -0.4%. With `O=C(Nc1ccc(Cl)cc1)c1ccsn1` the inhibition was -73.5%. `O=C(Nc1cccc(Cl)c1)OCc1ccccn1` showed an inhibition of -33.6%. Work on `Cc1ccc(N2C(=O)c3ccccc3C2(O)c2ncc[nH]2)cc1` (stereo not given) yielded an inhibition of -6.1%. `c1ccc(CSc2nnc(-c3ccco3)n2Cc2ccccc2)cc1` showed an inhibition of -76%. `C=CCN(c1ccc(C(N)=O)cc1)S(C)(=O)=O` was tested, and the inhibition was -14.5%. With `Cc1ccsc1C(=O)OCC(=O)c1cc(C)n(CC2CCCO2)c1C` (stereo not given) the inhibition was 80.5% (active). `Cn1c(=O)c2cn(-c3cccc4ccccc34)cc2n(C)c1=O` gave an inhibition of -21.5%. Compound `CCCOc1ccccc1C(=O)NCCCC(=O)O` has an inhibition of -3.2%. For `C/C(=N\O)C1(C)N(O)C(C)(C)C(c2ccc(Br)cc2)=[N+]1[O-]` (stereo not given), the inhibition was 8.5%. `COc1cccc(OC)c1C(=O)Nc1nnc(C(C)C)s1` was tested, and the inhibition was 5.1%. `CCN(CC)c1ccc(C(=O)OCC(=O)c2ccco2)cc1` gave an inhibition of -53.6%. In the case of `O=C(NCc1ccco1)c1cc2sccc2n1Cc1ccc(F)cc1`, the inhibition was 11%. `CSCC[C@H](NC(=O)NCCc1ccc(F)cc1)C(=O)O` showed an inhibition of -3.2%. Compound `O=C(NCc1cn2ccsc2n1)Nc1ccc(Cl)cc1` has an inhibition of 1.7%. With `CCOc1cccc(NC(=O)CC#N)c1` the inhibition was -9.5%. Work on `Cc1ccc(Cc2nc(-c3cccc(C)c3)no2)cc1` yielded an inhibition of -53.9%. `COc1ccc(-c2nc(-c3ccccc3)no2)c(OC)c1` was tested, and the inhibition was 82.9% (active). Compound `O=C(CSCc1cccs1)N1CCCC1` has an inhibition of -60.5%. In the case of `CCOc1ccccc1-n1c(SCC(=O)NCc2ccco2)nnc1-c1ccncc1`, the inhibition was 6.1%. Compound `COC(=O)Cn1cc(C(=O)c2cccs2)c2ccccc21` has an inhibition of 2.8%. `Nc1ncc(-c2cc3ccccc3oc2=O)s1` was tested, and the inhibition was -79.3%. In the case of `CC[C@]1(O)CC2CN(CCc3c([nH]c4ccccc34)[C@@](C(=O)OC)(c3cc4c(cc3OC)N(C=O)[C@H]3[C@@](O)(C(=O)OC)[C@H](OC(C)=O)[C@]5(CC)C=CCN6CC[C@]43[C@@H]65)C2)C1` (stereo not given in full), the inhibition was 73.8% (active). `CC(C)CNC(=O)c1cc(-c2ccc(Br)cc2)on1` gave an inhibition of -52.5%. `COC(=O)c1ccc(NC(=O)c2ccco2)cc1` was tested, and the inhibition was -85.3%. In the case of `COc1cccc2sc(Nc3nc(C)c(C(C)=O)s3)nc12`, the inhibition was -109%. `Cc1noc(NS(=O)(=O)c2ccc(N3CC(O)=C(c4ccccc4)C3=N)cc2)c1C` gave an inhibition of 10.1%. In the case of `O=C(CN1C(=O)COc2ccccc21)Nc1ccc(F)cc1`, the inhibition was 8.5%. `COc1ccc(C)c2sc(=NC(=O)c3ccc(C#N)cc3)n(C)c12` showed an inhibition of -42.4%. With `CCCCCN(C(=O)NC(=O)Nc1ccccc1OC)S(C)(=O)=O` the inhibition was -5.9%. With `N#CCCN1CCN(S(=O)(=O)c2ccc(S(=O)(=O)N3CCCC3)cc2)CC1` the inhibition was 18%. Compound `COCc1cc(C)nc(Nc2cc(C)ccc2C)c1C#N` has an inhibition of 3.4%. In the case of `COc1ccc(NC(=O)Nc2cccc3cccnc23)cc1`, the inhibition was -65.5%. For `COc1cccc(-c2nc3n(n2)C(c2ccccc2Cl)C(C(N)=O)=C(C)N3)c1` (stereo not given), the inhibition was 17.2%.
